# Results filed as inconclusive are left out. Active and inactive are the calls of the source. The calls were made as follows: active = hit-call score of the fitted dose curve at least 0.9, where 1 is the maximum; inconclusive = response in the unintended direction; inactive = score below 0.9.
# Target: rat Vasoactive Intestinal Peptide Receptor (VIP), Non-selective Binding, Vipr1 (gene 24875) (UniProt P30083)
# Test: NVS_GPCR_rVIP_NonSelective: NovaScreen (NVS) G Protein-Coupled Receptor Assay for rat Vasoactive Intestinal Peptide Receptor (VIP), Non-selective Binding
# Protocol: NVS_GPCR_rVIP_NonSelective is a biochemical, single-readout assay that uses extracted gene-proteins from Rat forebrain membranes in a tissue-based cell-free assay. Measurements were taken 1 hour after chemical dosing in a 96-well plate.NVS_GPCR_rVIP_NonSelective is one of one assay component(s) measured or calculated from the NVS_GPCR_rVIP_NonSelective assay. It is designed to make measurements of radioligand binding, a form of binding reporter, as detected with scintillation counting signals by Filter-based radiodetection technology.Data from the assay component NVS_GPCR_rVIP_NonSelective was analyzed into 1 assay endpoint. This assay endpoint, NVS_GPCR_rVIP_NonSelective, was analyzed in the positive analysis fitting direction relative to DMSO as the negative control and baseline of activity. Using a type of binding reporter, loss-of-signal activity can be used to understand changes in the binding as they relate to the gene Vipr1. Furthermore, this assay endpoint can be referred to as a primary readout, because the performed assay has only produced 1 assay endpoint. To generalize the intended target to other relatable targets, this assay endpoint is annotated to the gpcr intended target family, where the subfamily is secretin receptor.
# Binding assays used specific radioligands (tritiated, iodinated) with non-radioactive competitive displacement ligands in agonist or antagonist protocols (as indicated) and various reference compounds and inhibitors to titrate specific binding to receptors and transporters. Most enzyme assays (CYPs, kinases, phosphatases, proteases, HDACs) used recombinant protein and specific substrates (fluorescence mostly, some colorimetric and radioactive) and inhibitors, followed by a biochemical separation of substrate and product. All assays for the biochemical HTS were initially run in duplicate at a single concentration (10 uM for CYP450 assays and 25 uM for all others). Assay-chemical combinations meeting a pre-defined threshold (e.g., 30% inhibition and other criteria defined below) were then run in singleton concentration-response format with maximum concentration of 20 uM for CYPs and 50 uM for all others. Each assay was run with positive and negative controls, and concurrent controls on every plate. The follow-up (secondary) screen tested active chemical-pairs in concentration series, as well as a few additional assays not tested in the primary screen, some selected negative inactives, and several cases re-run in the concentration series for confirmatory purposes.
# Sequence of rat Vasoactive Intestinal Peptide Receptor (VIP), Non-selective Binding, Vipr1 (gene 24875) (P30083 whole entry, looked up): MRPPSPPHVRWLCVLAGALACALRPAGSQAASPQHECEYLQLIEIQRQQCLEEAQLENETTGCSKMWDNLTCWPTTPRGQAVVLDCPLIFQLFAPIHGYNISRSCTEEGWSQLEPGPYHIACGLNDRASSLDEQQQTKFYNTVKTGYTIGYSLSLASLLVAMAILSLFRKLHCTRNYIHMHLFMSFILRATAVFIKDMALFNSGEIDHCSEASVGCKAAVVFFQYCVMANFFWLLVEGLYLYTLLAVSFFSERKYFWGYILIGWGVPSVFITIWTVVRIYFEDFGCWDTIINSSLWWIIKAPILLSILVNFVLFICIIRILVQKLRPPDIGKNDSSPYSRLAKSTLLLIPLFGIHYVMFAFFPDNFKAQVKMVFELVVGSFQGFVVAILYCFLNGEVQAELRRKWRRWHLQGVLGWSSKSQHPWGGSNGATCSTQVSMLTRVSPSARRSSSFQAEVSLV
Structure (SMILES),outcome,AC50
CCCCCCCCCC,inactive,
c1ccc(Nc2ccccc2)cc1,inactive,
COCC(C)OCC(C)OCC(C)O (stereo not given),inactive,
CC(=O)NC1(c2cccc(F)c2)CCN(CC[C@@]2(c3ccc(Cl)c(Cl)c3)CN(c3ccccc3)C(=O)CO2)CC1,inactive,
CN(C)C(=O)C1(N2CCCCC2)CCN(CC[C@@]2(c3ccc(Cl)c(Cl)c3)CN(C(=O)c3ccccc3)CCO2)CC1,inactive,
CC(C)(c1ccc(O)cc1)c1ccc(O)cc1,inactive,
O=C(N[C@@H](c1ccccc1)[C@@H]1CCCCN1)c1cccc(C(F)(F)F)c1Cl,inactive,
O=C(NO)C1(NS(=O)(=O)c2ccc(Oc3ccc(F)cc3)cc2)CCOCC1,inactive,
NCc1cccc(C2CCN(C(=O)c3ccc(C#Cc4ccccc4F)o3)CC2)c1,inactive,
CCOC(=O)O[C@H](C)OC(=O)c1ccc2c(c1)cc(C(=O)NC1CCN(C(C)C)CC1)n2Cc1cc(-c2ccc(Cl)s2)on1,,23.6 µM (active)
